Data on 16 compounds can be found in PubChem BioAssay (NCI).

Common to all, as to experiment: NCI-60 one-dose screen, 48 h (100 = growth as untreated, 0 = no growth, -100 = all killed)
Test [1] relates to SK-MEL-2 melanoma.
Test [2] concerns EKVX NSCLC.
In test [3] the test system is SN12C renal.
Test [4] deals with UO-31 renal.
In test [5] the test system is TK-10 renal.
For test [6], the system named is ACHN renal.
The subject of test [7] is CAKI-1 renal.
The test system of test [8] is CCRF-CEM leukemia.
The test system of test [9] is MOLT-4 leukemia.
Test [10] concerns A498 renal.

Where “and” joins values, the source holds several entries; their conditions need not be identical. Identical values can stand only once. This is part of a sample that, as a whole, favours compounds with a hit. Of some 83,000 tested, about 20% had one in any assay.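 Values shown are percent growth following 48 h exposure of cells in 96-well plates to a single concentration of compound; below 10 was considered active.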 Unmarked numbers belong to inactive results. Calls of active or inactive are those of the source. Starred links: 1 amine or outer side, 2 acyl side, 3 side chain; linkers in the order of their positions; H or OH if unused. Positions of bridges follow the written chain, without caps; N, C: chain ends. Non-standard residues stand in square brackets, D forms with d. Residues, ends and D or L forms follow the SMILES beside them. Chains are numbered I, II in the order given. Actinocin(9to1) = Cc1c2oc3c(C)ccc(C(=O)[*:1])c3nc-2c(C(=O)[*:2])c(N)c1=O; aThr = C[C@H](O)[C@H](N)C(=O)O; NMeV = CN[C@H](C(=O)O)C(C)C; Sar = CNCC(=O)O

Consider `CN1CCN(c2ccc3nc(-c4ccc5nc(-c6ccc(O)cc6)[nH]c5c4)[nH]c3c2)CC1`, for which the growth was 108% in test [1] (10 µM); 105% in [2] (10 µM); 88.9% in test [3] (10 µM); 103% in test [4] (10 µM); 111% in [5] (10 µM); 94.4% in test [6] (10 µM). Also, the growth in test [7] (10 µM) was 92.6%; in test [8] (10 µM) it was 74%; in [9] (10 µM), 76.4%.

Consider `CCCCCCCCCCCCCCCCCN`, for which the growth is 110% in [1] (10 µM); 96.8% in [3] (10 µM); 87.6% in test [4] (10 µM); 102% in [5] (10 µM); 97% in test [6] (10 µM); 91.1% in test [7] (10 µM). Further, the figures for the growth in [10] (10 µM), in [8] (10 µM) and in test [9] (10 µM) were 104%, 102% and 104%, respectively.

In the case of `S=c1[nH]nc(Cc2ccccc2)c(=S)[nH]1`, the growth in [1] (10 µM) was 104%; in [2] (10 µM), 97.8%; in [3] (10 µM) it was 113%; in [4] (10 µM) it was 76.3%; in [5] (10 µM) it was 99.7%; in test [6] (10 µM) it was 107%. The growth in [7] (10 µM) is 97.6%; in [10] (10 µM), 68.9%; in [8] (10 µM) it was 104%; in [9] (10 µM) it was 106%.

As for `COc1cc(C(C)(C)C)cc(OC)c1C(O)(c1c(OC)cc(C(C)(C)C)cc1OC)c1c(OC)cc(C(C)(C)C)cc1OC`, the growth in test [1] (10 µM) is -59.1% (active); in test [2] (10 µM), -50.5% (active); in test [3] (10 µM), -80.2% (active); in [4] (10 µM) it was -75.7% (active); in [5] (10 µM), -90.8% (active); in [6] (10 µM), -93% (active). The growth in test [7] (10 µM) is -69.1% (active); in [10] (10 µM), -79.4% (active); in test [8] (10 µM), -68% (active); in test [9] (10 µM) it was -81% (active).

On to `BrC/C=C/C[P+](c1ccccc1)(c1ccccc1)c1ccccc1`, for which the growth is 78.7% in test [1] (10 µM); 70.2% in test [2] (10 µM); 64.4% in test [3] (10 µM); 66.2% in [4] (10 µM); 48.7% in [5] (10 µM); 43.4% in test [6] (10 µM). Moreover, the growth in [7] (10 µM) is 103%; in test [10] (10 µM), 72.9%; in test [8] (10 µM), 37.9%; in test [9] (10 µM) it was 79.7%.

For `O=C(/C(=C/c1ccccc1)CBr)c1ccccc1`, the growth in test [1] (10 µM) is 93.4%; in [2] (10 µM), 82.1%; in test [3] (10 µM), 71.4%; in test [4] (10 µM) it was 69.9%; in test [5] (10 µM), 116%; in [6] (10 µM), 70%. Besides, the growth was 60.1% in [7] (10 µM), 128% in test [10] (10 µM), -4.28% (active) in test [8] (10 µM) and -3.18% (active) in test [9] (10 µM).

As to `N#C/C(=C1C=C/C(=N\O)C(Cl)=C\1)c1ccccc1`, the growth was 34.8% in test [3] (10 µM); 34% in test [4] (10 µM); 53.1% in test [5] (10 µM); 25.7% in test [6] (10 µM); 5.29% (active) in test [7] (10 µM); 86.5% in test [10] (10 µM). The growth in test [9] (10 µM) was 33.6%.

Consider `CSc1ccc2c(c1)C(N1CCN(C)CC1)Cc1ccccc1S2` (centres undefined), for which the growth in test [2] (10 µM) was 55.9%; in [3] (10 µM), 35.6%; in test [4] (10 µM) it was 15.5%; in test [5] (10 µM), 43.1%; in test [6] (10 µM), 12%; in [7] (10 µM), 19.5%. The growth was 16.4% in test [10] (10 µM), 31.7% in test [8] (10 µM) and -23.3% (active) in test [9] (10 µM).

Turning to `Cc1c2oc3c(C)ccc(C(=O)N[C@@H]4C(=O)N[C@H](C(C)C)C(=O)N5CCC[C@H]5C(=O)N(C)CC(=O)N(C)[C@@H](C(C)C)C(=O)O[C@H]4C)c3nc-2c(C(=O)N[C@@H]2C(=O)N[C@H](C(C)C)C(=O)N3CCC[C@H]3C(=O)N(C)CC(=O)N(C)[C@@H](C(C)C)C(=O)O[C@H]2C)c(N)c1=O` (I: [aThr][dV]P[Sar][NMeV] / II: [aThr][dV]P[Sar][NMeV]; ester I:1-I:C, II:1-II:C; linker I:N-II:N via Actinocin(9to1)), the growth was 75.4% in test [1] (0.0025 µM); -53.1% (active) in test [1] (10 µM); 54% in [2] (0.0025 µM); -11% (active) in test [2] (10 µM); 46.6% in [3] (0.0025 µM); 14.9% in test [3] (10 µM). The growth is 99.4% in [4] (0.0025 µM); -12.6% (active) in test [4] (10 µM); 87.7% in test [5] (0.0025 µM); 9.15% (active) in test [5] (10 µM); 62% in test [6] (0.0025 µM); 3.24% (active) in test [6] (10 µM). For the same compound, the growth in [7] (0.0025 µM) is 92.2%; in test [7] (10 µM) it was -13.7% (active); in [10] (0.0025 µM) it was 32.4%; in test [8] (0.0025 µM), 42.3%; in test [8] (10 µM) it was 0.799% (active); in test [9] (0.0025 µM), 23%. In addition, the growth in test [9] (10 µM) was -7.29% (active).

As for `Nc1ccc2cc(Br)c3ccccc3c2c1`, the growth in test [1] (10 µM) was 103%; in test [2] (10 µM) it was 31.3%; in test [3] (10 µM) it was 63.8%; in [4] (10 µM), 42.9%; in test [5] (10 µM) it was 85.8%; in [6] (10 µM) it was 66%. Further, the growth in test [7] (10 µM) was 20.1%; in test [10] (10 µM), 77.5%; in test [8] (10 µM), 37.8%; in [9] (10 µM), 28.2%.

In the case of `O=c1[nH]cc(F)c(=O)[nH]1`, the growth in test [1] (10 µM) is 71.4% and 106%; in test [1] (25 µM) it was 95.5%; in test [1] (50 µM), 73%; in test [2] (10 µM), 74.3% and 82.4%; in test [2] (25 µM), 58.4%; in [2] (50 µM), 62.8%. For the same compound, the growth in test [3] (10 µM) is 57% and 73%; in [3] (25 µM), 54%; in test [3] (50 µM), 46.3%; in test [4] (10 µM), 29.3% and 41.7%; in [4] (25 µM) it was 41.3%; in test [4] (50 µM), 38.2%. Further, the growth was 71.2% in test [5] (10 µM); 66.9% in [5] (25 µM); 39.8% and 60.1% in test [6] (10 µM); 39.3% in test [6] (25 µM); 36.9% in [6] (50 µM); 28.5% and 63.3% in [7] (10 µM). Moreover, the growth in [7] (25 µM) is 39.4%; in [7] (50 µM) it was 43.2%; in [10] (10 µM), 40.1%; in [10] (25 µM), -16.3% (active); in test [10] (50 µM), 52.6%; in [8] (10 µM) it was 56.3% and 65.9%. The growth in test [8] (25 µM) is 57.1%; in [8] (50 µM) it was 50%; in test [9] (10 µM) it was 57.5% and 74.9%; in test [9] (25 µM), 43.1%; in test [9] (50 µM) it was 37.6%.

`COc1ccc2c(C)cc(N/N=C/c3sccc3C)nc2c1`: the growth in test [5] (100 µM) is -82.7% (active) and -100% (active).

With `CN(C)CCC(=O)c1c[nH]c2ccccc12`, the growth in test [1] (10 µM) was 105%; in test [2] (10 µM) it was 111%; in test [3] (10 µM), 104%; in test [4] (10 µM) it was 77.3%; in test [5] (10 µM), 103%; in test [6] (10 µM), 105%. Also, the growth is 94.4% in [7] (10 µM), 126% in test [10] (10 µM), 96.2% in test [8] (10 µM) and 93.6% in test [9] (10 µM).

As to `Cc1ccc2nc(N/N=C/c3ccc(C)s3)cc(C)c2c1`, in test [5] (100 µM), the growth was -96.6% (active) and -100% (active).

For the compound `Cc1cc(NCCCN(C)C)c2ccc3c(ccc4c(NCCCN(C)C)cc(C)nc43)c2n1`, the growth is -62.8% (active) in test [1] (10 µM); -34.1% (active) in test [2] (10 µM); -49.6% (active) in [3] (10 µM); -54.7% (active) in test [4] (10 µM); -42.2% (active) in [5] (10 µM); -75.2% (active) in test [6] (10 µM). Also, the growth in [7] (10 µM) is -41.7% (active); in test [10] (10 µM), -87.6% (active); in test [8] (10 µM), -28.7% (active); in [9] (10 µM), -24.3% (active).

As to `Cc1cnc(/C=N\NC(N)=S)c2cccc(N)c12`, the growth in test [1] (10 µM) is -6.16% (active); in [2] (10 µM), 29.5%; in test [3] (10 µM), -12.9% (active); in test [4] (10 µM) it was 1.67% (active); in test [5] (10 µM), 19.6%; in [6] (10 µM), 10.2%. The growth is 2.66% (active) in [7] (10 µM), 12.4% in test [10] (10 µM), -28.1% (active) in test [8] (10 µM) and -13.8% (active) in test [9] (10 µM).
